Where “and” joins values, the source holds several entries; their conditions need not be identical. Identical values can stand only once. Results filed as inconclusive are left out. Calls of active or inactive are those of the source. Unless noted, calls come from the whole dose curve; as a rule, active = well fitted curve in the direction sought with a large enough effect in the repeat runs; inconclusive = weak or mixed curves; inactive = no such curve, though single readings can be large; an effect the other way counts as inactive or inconclusive.
How the values were obtained:
[1] = qHTS assay to identify small molecule agonists of H2AX (AID 1224845; active = well fitted activation curve with a large enough effect in the signal ratio in the repeat runs, not every such curve was filed as active; the % refers to the signal ratio); conditions: CHO-K1 phospho-H2AX Ser139 HTRF, 3 h; series mostly up to 154 µM
Summary of the method: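 Wild-type CHO-K1 cells plated overnight, then exposed 3 hr at 37C to compounds at 15 concentrations (0.76% DMSO). Lysed, then HTRF anti-pH2AX(S139)-cryptate/anti-H2AX-d2 detection after 24 hr at room temperature; emissions 665 and 620 nm.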

[2] = qHTS assay to identify small molecule agonists of the hypoxia (HIF-1) signaling pathway (AID 1224846; active = well fitted activation curve with a large enough effect in the signal ratio in the repeat runs, not every such curve was filed as active; the % refers to the signal ratio); conditions: HRE-bla ME-180 cells, beta-lactamase ratio, 17 h; series mostly up to 76.8 µM
Summary of the method: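 Steps: seed ME-180 HRE-bla cells (2,000/well, 0.5% dialyzed FBS); incubate 5 hrs at 37C; pin-transfer compounds or DMSO; incubate 17 hrs; add LiveBLAzer B/G substrate CCF4-AM; measure reporter activation by FRET.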

[3] = qHTS assay to identify small molecule agonists of H2AX - cell viability counter screen (AID 1224847; calls by dose curve; note: nearly all actives have a fitted effect of over 30% in size; note: potency is the fitted concentration of half-maximal effect); conditions: CHO-K1 viability, CellTiter-Glo luminescence, 3 h; series mostly up to 154 µM
Summary of the method: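 Counter-screen for viability: CellTiter-Glo ATP luminescence read after 3 h compound treatment (15-point titration, 0.76% DMSO final) of CHO-K1 cells at 37C, with 30 min room-temperature reagent incubation.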

[4] = qHTS assay to identify small molecule antagonists of the estrogen related receptor (ERR) signaling pathway from Tox21 library (AID 1224848); conditions: ERR reporter cell line, luciferase antagonist mode, 18 h; series mostly up to 92.4 µM; note: nearly all actives have a fitted effect of over 50% in size; note: potency is the fitted concentration of half-maximal effect
Summary of the method: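 Cells: ERR line, 2,000/well; 6 h preincubation 37 C/5% CO2. Cpd in DMSO via pin tool; 18 h, 37 C. ONE-Glo, 30 min RT, luminescence.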

[5] = qHTS assay to identify small molecule agonists of the estrogen related receptor (ERR) signaling pathway from Tox21 library (AID 1224849; calls by dose curve; note: nearly all actives have a fitted effect of over 15% in size); conditions: ERR reporter cell line, ONE-Glo luciferase, 18 h; at 92.4 µM (top of the series) unless noted
Summary of the method: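 Agonist signal is luciferase luminescence from an ERR reporter cell line treated 18 h at 37 C with DMSO-dissolved compounds, read 30 min after ONE-Glo addition at room temperature.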

[6] = qHTS RealTime-Glo MT Cell Viability Assay in HepG2 cells - 24 hour (AID 1224867); conditions: RealTime-Glo luminescence; series mostly up to 76.8 µM; note: nearly all actives have a fitted effect of over 50% in size; note: potency is the fitted concentration of half-maximal effect
Summary of the method: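 Tox21 10K library screened in qHTS format on HepG2 cells carrying RealTime-Glo reagents. Compounds were added after a 5 h preincubation, and the luminescent signal from continuous culture was measured repeatedly during 40 h treatment.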

[7] = qHTS RealTime-Glo MT Cell Viability Assay in HEK293 cells - 32 hour (AID 1224868); conditions: RealTime-Glo luminescence; series mostly up to 76.8 µM; note: nearly all actives have a fitted effect of over 50% in size; note: potency is the fitted concentration of half-maximal effect
Summary of the method: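 Luminescence generated by NanoLuc from substrate produced by living HEK293 cells served as the viability signal. Each value reflects the reading at its stated time point during continuous 40 h compound exposure at 37 C.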

[8] = A CellTox Green Cytotoxicity Assay to monitor cytotoxicity in HEK293 cells - 0 hour (AID 1224869); conditions: CellTox Green fluorescence; series mostly up to 76.8 µM; note: nearly all actives have a fitted effect of over 50% in size
Summary of the method: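 Cytotoxicity was tracked continuously in HEK293 cells by a DNA-binding dye excluded from viable cells. Compounds were transferred in DMSO 5 h after seeding; fluorescence was recorded at intervals up to 40 h.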

[9] = qHTS RealTime-Glo MT Cell Viability Assay in HepG2 cells - 40 hour (AID 1224870); conditions: RealTime-Glo luminescence; series mostly up to 76.8 µM; note: nearly all actives have a fitted effect of over 50% in size; note: potency is the fitted concentration of half-maximal effect
Summary of the method: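 HepG2 cells mixed with RealTime-Glo MT reagents (NanoLuc plus cell-permeant prosubstrate) were seeded at 600 cells/well, incubated 5 h at 37 C/5% CO2, then pinned with compounds in DMSO; nonlytic luminescence tracked viability during 40 h treatment.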

[10] = qHTS assay to identify small molecule agonists of the hypoxia (HIF-1) signaling pathway - cell viability counter screen (AID 1224844; calls by dose curve; note: nearly all actives have a fitted effect of over 50% in size; note: potency is the fitted concentration of half-maximal effect); conditions: HRE-bla ME-180 viability, CellTiter-Glo luminescence, 17 h; series mostly up to 76.8 µM
Summary of the method: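 Tox21 10K compounds were added to HRE-bla ME-180 cells (0.5% dialyzed FBS) and incubated 17 hrs at 37C; ATP-based CellTiter-Glo luminescence then reported cell viability in the same wells.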
% is set by controls: 0 for no effect and ±100 for the full control effect.

C=C1C[C@@]23CC[C@H]4[C@@](C)(CCC[C@@]4(C)C(=O)O[C@@H]4O[C@H](CO)[C@@H](O)[C@H](O)[C@H]4O)[C@@H]2CC[C@]1(O[C@@H]1O[C@H](CO)[C@@H](O)[C@H](O[C@@H]2O[C@H](CO)[C@@H](O)[C@H](O)[C@H]2O)[C@H]1O[C@@H]1O[C@H](CO)[C@@H](O)[C@H](O)[C@H]1O)C3
inactive: Potency [1] | outcome [2] | Potency [3] | Potency [4] | activity change, positive = activation [5] 1.6% | Potency [6] | Potency [7] | Potency [8] | Potency [9]

O=C(/C=C/c1ccc(O)c(O)c1)O[C@@H]1C[C@@](OC(=O)/C=C/c2ccc(O)c(O)c2)(C(=O)O)C[C@@H](O)[C@@H]1O
inactive: Potency [10] | Potency [3] | Potency [6] | Potency [7] | Potency [9]

O=c1c(O)c(-c2ccc(O)cc2)oc2cc(O)cc(O)c12
inactive: Potency [10] | Potency [4] | activity change, positive = activation [5] 4.05% [at 42.5 µM] | Potency [6] | Potency [7] | Potency [8] | Potency [9]

C=C(C)[C@@H]1CCC2=CCC[C@@H](C)[C@]2(C)C1
inactive: Potency [10] | outcome [2] | Potency [3] | Potency [4] | activity change, positive = activation [5] -7.47% | Potency [6] | Potency [7] | Potency [8] | Potency [9]

N#[N+]c1ccc2c(S(=O)(=O)[O-])cccc2c1O
inactive: Potency [10] | outcome [2] | Potency [3] | Potency [4] | activity change, positive = activation [5] -0.985% | Potency [6] | Potency [7] | Potency [8] | Potency [9]

CN1C[C@H](C(=O)N[C@]2(C)O[C@@]3(O)[C@@H]4CCCN4C(=O)[C@H](Cc4ccccc4)N3C2=O)C[C@@H]2c3cccc4[nH]cc(c34)C[C@H]21
active: Potency [10] 12 µM | Potency [4] 29.8 µM | Potency [7] 21.3 µM
inactive: activity change, positive = activation [5] -52.3% [at 42.5 µM]

O=C(OCC(O)CO)c1ccccc1Nc1ccnc2cc(Cl)ccc12 (centres undefined)
inactive: Potency [10] | activity change, positive = activation [5] -40.1% [at 42.5 µM] | Potency [6] | Potency [8] | Potency [9]
active: Potency [4] 26.6 µM | Potency [7] 8.49 µM

CC1(CN2CCC(n3c(=O)[nH]c4ccccc43)CC2)OCc2ccccc2-n2cccc21 (centres undefined)
inactive: Potency [1] | Potency [8] | Potency [9]
active: Potency [10] 23.9 µM | Potency [7] 19 µM

O=C(CCc1ccc(O)cc1)c1c(O)cc(O)cc1O
inactive: Potency [10] | activity change, positive = activation [5] -22.5% | Potency [6] | Potency [8] | Potency [9]
active: Potency [7] 39.8 µM

O=c1cc(-c2ccccc2)oc2ccc3ccccc3c12
active: Potency [10] 24.5 µM | Potency [3] 25.3 µM | activity change, positive = activation [5] -35%
inactive: outcome [2] | Potency [4] | Potency [6] | Potency [7] | Potency [8] | Potency [9]

COC(=O)c1nc(Cl)c(Cl)nc1N
active: Potency [10] 13.4 µM | Potency [4] 29.8 µM | Potency [9] 12 µM
inactive: activity change, positive = activation [5] -72.9% [at 42.5 µM] | Potency [8]

CCCCCCNC(=O)n1cc(F)c(=O)[nH]c1=O
inactive: Potency [10] | outcome [2] | Potency [3] | Potency [4] | activity change, positive = activation [5] -8.15% [at 42.5 µM] | Potency [6] | Potency [7] | Potency [8] | Potency [9]

OC[C@H]1O[C@@H](n2cnc3c(=S)nc[nH]c32)[C@H](O)[C@@H]1O
active: Potency [3] 3.1 µM | Potency [4] 11.9 µM | Potency [7] 21.3 µM
inactive: Potency [10] | outcome [2] | activity change, positive = activation [5] -47.1% [at 42.5 µM] | Potency [6] | Potency [9]

C=CC(=O)OCC1CC2CC1C1CCC(COC(=O)C=C)C21 (centres undefined)
inactive: Potency [10] | Potency [8]

Nc1ccc(N=Nc2ccccc2)c(N)c1
active: Potency [3] 98.6 µM
inactive: Potency [10] | Potency [9]

Cc1ccc(OC(=O)c2ccccc2O)cc1
inactive: Potency [10] | outcome [2] | Potency [4] | activity change, positive = activation [5] 2.99% | Potency [6] | Potency [8] | Potency [9]

CC(=O)Nc1cc(S(=O)(=O)O)cc2cc(S(=O)(=O)O)c(N=Nc3ccccc3)c(O)c12
active: Potency [3] 50.5 µM
inactive: Potency [10] | outcome [2] | activity change, positive = activation [5] -5.56% | Potency [6] | Potency [7] | Potency [8]

C[C@@H]1CC(=O)NN=C1c1ccc(NN=C(C#N)C#N)cc1
active: Potency [4] 13.3 µM
inactive: Potency [10] | activity change, positive = activation [5] -30.7% [at 42.5 µM] and -38.2% [at 42.5 µM] | Potency [8]

Oc1cccc(O)c1O
inactive: Potency [10] | outcome [2] | Potency [4] | activity change, positive = activation [5] 0.0681% | Potency [6] | Potency [7] | Potency [8] | Potency [9]

COc1cc(C(=O)NC2CCN(C)CC2)ccc1Nc1ncc2c(n1)N(C1CCCC1)CC(F)(F)C(=O)N2C
inactive: outcome [2] | activity change, positive = activation [5] -53.6%
active: Potency [10] 20 µM | Potency [6] 40 µM | Potency [7] 0.0142 µM | Potency [9] 44.9 µM

From PubChem BioAssay (Tox21)
